Data reported in PubChem BioAssay (Tox21).
Where “and” joins values, the source holds several entries; their conditions need not be identical. Identical values can stand only once. Inconclusive results are not listed. Calls of active or inactive are those of the source. Unless noted, calls follow the shape of the dose curve; as a rule, active = well fitted curve in the direction sought with a large enough effect in the repeat runs; inconclusive = weak or mixed curves; inactive = no such curve, though single readings can be large; an effect the other way counts as inactive or inconclusive.

Assays:
[1] = qHTS assay to identify small molecule agonists of the hypoxia (HIF-1) signaling pathway - cell viability counter screen (AID 1224844; calls by dose curve; also: nearly all actives have a fitted effect of over 50% in size)
Method in brief: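 ME-180 HRE-bla cells, 2,000/well, 0.5% dialyzed FBS; 5 hr settle, 17 hr compound at 37C/5% CO2; CCF4-AM reporter read first, then CellTiter-Glo luminescence after 30 min RT.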

[2] = qHTS assay to identify small molecule agonists of H2AX (AID 1224845; active = well fitted activation curve with a large enough effect in the signal ratio in the repeat runs, not every such curve was filed as active; the % refers to the signal ratio)
Method in brief: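 Wild-type CHO-K1 cells, plated overnight, exposed 3hr at 37C to 15 concentrations (0.76% DMSO final). Lysed, then HTRF anti-pH2AX (S139) cryptate and anti-H2AX-d2 antibodies, 24 hr room temperature; 665/620 nm emission read.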

[3] = qHTS assay to identify small molecule antagonists of the estrogen related receptor (ERR) signaling pathway from Tox21 library (AID 1224848); also: nearly all actives have a fitted effect of over 50% in size
Method in brief: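 Luminescent reporter read-out (ONE-Glo) from NTP's ERR cell line after 18 h treatment at 37 C with DMSO-dissolved Tox21 compounds; cells pre-plated 6 h beforehand at 2,000 per well.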

[4] = qHTS assay to identify small molecule agonists of the estrogen related receptor (ERR) signaling pathway from Tox21 library (AID 1224849; calls by dose curve; also: nearly all actives have a fitted effect of over 15% in size); settings: ERR reporter cell line, ONE-Glo luciferase, 18 h; at 42.5 µM (top of the series)
Method in brief: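 ERR cells, 6 h pre-incubation 37 C/5% CO2; cpd in DMSO pinned; 18 h 37 C; ONE-Glo added, 30 min RT; luminescence read. Agonist mode, qHTS.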

[5] = qHTS RealTime-Glo MT Cell Viability Assay in HepG2 cells - 24 hour (AID 1224867); also: nearly all actives have a fitted effect of over 50% in size
Method in brief: (§1)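 qHTS, HepG2, 600 cells/well, RealTime-Glo (NanoLuc + prosubstrate) added with cells; 5 h preincubation; DMSO compound addition; 37 C; luminescence at 0/8/16/24/32/40 h.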

[6] = A CellTox Green Cytotoxicity Assay to monitor cytotoxicity in HEK293 cells - 0 hour (AID 1224869); also: nearly all actives have a fitted effect of over 50% in size
Method in brief: (§2)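 Nonlytic real-time cytotoxicity: HEK293 + CellTox Green reagent plated, 5 h preincubation, pintool compound addition (23 nL in DMSO), 37 C for 40 h, fluorescence measured at successive time points.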

[7] = qHTS RealTime-Glo MT Cell Viability Assay in HepG2 cells - 40 hour (AID 1224870); also: nearly all actives have a fitted effect of over 50% in size
Method in brief: (§3)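 HepG2 cells (600/well) mixed with RealTime-Glo MT reagent, settled 5 h at 37 C/5% CO2 before compound addition. Nonlytic NanoLuc luminescence from viable-cell prosubstrate reduction read repeatedly during 40 h treatment at 37 C.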

[8] = A CellTox Green Cytotoxicity Assay to monitor cytotoxicity in HEK293 cells - 40 hour (AID 1224871); also: nearly all actives have a fitted effect of over 45% in size
Method in brief: as §2

[9] = qHTS RealTime-Glo MT Cell Viability Assay in HEK293 cells - 16 hour (AID 1224872); also: nearly all actives have a fitted effect of over 50% in size; also: potency is read from the fitted curve at half-maximal effect
Method in brief: (§4)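 Assay medium contained NanoLuc luciferase plus cell-permeant prosubstrate, added with HEK293 cells at 600 cells/well. After 5 h at 37 C/5% CO2 compounds were added; plates stayed at 37 C for 40 h with serial luminescence reads.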

[10] = qHTS RealTime-Glo MT Cell Viability Assay in HepG2 cells - 8 hour (AID 1224873); also: nearly all actives have a fitted effect of over 55% in size
Method in brief: as §3

[11] = qHTS RealTime-Glo MT Cell Viability Assay in HEK293 cells - 40 hour (AID 1224874); settings: RealTime-Glo luminescence; max response: stronger effect = lower value; also: nearly all actives have a fitted effect of over 50% in size; also: potency is read from the fitted curve at half-maximal effect
Method in brief: (§5)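 Cells were seeded together with NanoLuc luciferase and a prosubstrate that viable cells reduce to a luciferase substrate. After a 5 h incubation at 37 C/5% CO2, compounds were added and luminescence was measured repeatedly during 40 h of treatment.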

[12] = A CellTox Green Cytotoxicity Assay to monitor cytotoxicity in HEK293 cells - 24 hour (AID 1224875); also: nearly all actives have a fitted effect of over 45% in size
Method in brief: as §2

[13] = A CellTox Green Cytotoxicity Assay to monitor cytotoxicity in HepG2 cells - 16 hour (AID 1224876); also: nearly all actives have a fitted effect of over 45% in size
Method in brief: (§6)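 Read-out is fluorescence of a cyanine dye excluded from live cells that stains DNA of dead HepG2 cells, with signal proportional to cytotoxicity. Plates were read at 0, 8, 16, 24, 32 and 40 h after compound addition.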

[14] = qHTS RealTime-Glo MT Cell Viability Assay in HepG2 cells - 32 hour (AID 1224877); also: nearly all actives have a fitted effect of over 55% in size
Method in brief: as §1

[15] = A CellTox Green Cytotoxicity Assay to monitor cytotoxicity in HepG2 cells - 24 hour (AID 1224878); also: nearly all actives have a fitted effect of over 45% in size
Method in brief: as §6

[16] = A CellTox Green Cytotoxicity Assay to monitor cytotoxicity in HepG2 cells - 40 hour (AID 1224879); also: nearly all actives have a fitted effect of over 40% in size
Method in brief: as §6

[17] = qHTS RealTime-Glo MT Cell Viability Assay in HEK293 cells - 0 hour (AID 1224880)
Method in brief: as §5

[18] = qHTS assay to identify small molecule agonists of the hypoxia (HIF-1) signaling pathway (AID 1224846; active = well fitted activation curve with a large enough effect in the signal ratio in the repeat runs, not every such curve was filed as active; the % refers to the signal ratio)
Method in brief: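 Cell line: CellSensor HRE-bla ME-180; 2,000 cells/well; 0.5% dialyzed FBS; 5 h preincubation; DMSO compound pin transfer; 17 h, 37C, 5% CO2; CCF4-AM added; bla FRET signal scored for activation.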

[19] = qHTS assay to identify small molecule agonists of H2AX - cell viability counter screen (AID 1224847; calls by dose curve; also: top concentration of the series differs between compounds; nearly all actives have a fitted effect of over 30% in size)
Method in brief: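 Cells plated first: CHO-K1, 1000 per well in 10% FBS medium, incubated overnight at 37C. Then 15-point compound titration added (final DMSO 0.76%) for 3 hr. Finally CellTiter-Glo added and luminescence read.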

[20] = qHTS RealTime-Glo MT Cell Viability Assay in HEK293 cells - 32 hour (AID 1224868); also: nearly all actives have a fitted effect of over 50% in size; also: potency is read from the fitted curve at half-maximal effect
Method in brief: as §4
% is scaled to controls: 0 for no effect and ±100 for the full control effect.

CC[N+]1(C)CCCC(OC(=O)C(O)(c2ccccc2)c2ccccc2)C1 (stereo unspecified)
inactive: Potency [1] | Potency [2] | Potency [3] | activity change, positive = activation [4] 6.13% | Potency [5] | Potency [6] | Potency [7] | Potency [8] | Potency [9] | Potency [10] | max response [11] 1.3% | Potency [12] | Potency [13] | Potency [14] | Potency [15] | Potency [16] | outcome [17]

c1ccc2sc(SNC3CCCCC3)nc2c1
inactive: Potency [2] | outcome [18] | Potency [19] | Potency [5] | Potency [6] | Potency [7] | Potency [8] | Potency [9] | Potency [10] | max response [11] -0.932% and 2.76% | Potency [12] | Potency [13] | Potency [14] | Potency [15] | Potency [16] | outcome [17]

C=CCSSCC=C
inactive: Potency [1] | outcome [18] | Potency [19] | Potency [5] | Potency [6] | Potency [7] | Potency [8] | Potency [9] | Potency [10] | max response [11] 1.18% | Potency [12] | Potency [13] | Potency [14] | Potency [15] | Potency [16] | outcome [17]

COc1ccc(C(=O)c2c(C)n(CCN3CCOCC3)c3ccccc23)cc1
inactive: Potency [1] | outcome [18] | Potency [19] | activity change, positive = activation [4] -28.1% | Potency [5] | Potency [6] | Potency [7] | Potency [8] | Potency [9] | Potency [10] | Potency [14] | outcome [17]

O=P(OCC(Br)CBr)(OCC(Br)CBr)OCC(Br)CBr (stereo unspecified)
active: Potency [20] 27.9 µM | Potency [9] 22.2 µM | Potency [11] 27.9 µM
inactive: Potency [1] | Potency [2] | Potency [5] | Potency [6] | Potency [7] | Potency [8] | Potency [10] | Potency [13] | Potency [14] | Potency [15] | outcome [17]

CC(C)(C)NCC(O)c1ccccc1Cl (stereo unspecified)
inactive: Potency [1] | Potency [2] | Potency [3] | activity change, positive = activation [4] 4.93% | Potency [5] | Potency [20] | Potency [6] | Potency [7] | Potency [8] | Potency [9] | Potency [10] | max response [11] 4.08% | Potency [12] | Potency [13] | Potency [14] | Potency [15] | Potency [16] | outcome [17]

CC(Cc1ccccc1)NCc1ccccc1Cl (stereo unspecified)
inactive: Potency [1] | Potency [2] | Potency [5] | Potency [6] | Potency [7] | Potency [9] | Potency [10] | max response [11] -14.1% | Potency [13] | Potency [14] | Potency [15] | Potency [16] | outcome [17]
